{
  "source": "PubChem BioAssay (Tox21)",
  "note": "Records with an inconclusive call do not appear. Active and inactive are the calls of the source. Calls follow the shape of the dose curve; as a rule, active = well fitted cell-killing curve with a large enough effect in the repeat runs; inconclusive = weak or mixed curves, or effect the other way; inactive = flat fitted curve, though single readings scatter. % is scaled to controls: 0 for no effect and ±100 for the full control effect.",
  "data": [
    {"experiment": "qHTS RealTime-Glo MT Cell Viability Assay in HepG2 cells - 0 hour (AID 1224889); also: nearly all actives have a fitted effect of over 50% in size", "details": "RealTime-Glo luminescence; series mostly up to 76.8 µM; activity change, negative = cytotoxicity: at the top concentration", "source_text": "U.S. Tox21 Program National Center for Advancing Translational Sciences [NCATS] NIH Chemical Genomics Center [NCGC] U.S. Environmental Protection Agency [EPA] National Institutes of Environmental Health Sciences [NIEHS] National Toxicology Program [NTP] U.S. Food and Drug Administration [FDA] Tox21 Assay Overview: Measure of cell viability is critical in the cell-base assay. Analysis of cell viability is necessary for the characterization of cell responses to cytotoxic drugs and environmental stress. A RealTime-Glo MT Cell Viability Assay to monitor cell viability in real time of continues cell culture during 40 hours of compound treatment was used to screen Tox21 10K library compounds in HepG2 cells. The RealTime-Glo MT Cell Viability Assay is a nonlytic, homogeneous, bioluminescent method to measure cell viability in real time using a simple, plate-based method. The assay involves adding NanoLuc luciferase and a cell-permeant prosubstrate to cells in culture. Viable cells reduce the proprietary prosubstrate to generate a substrate for NanoLuc luciferase. This substrate diffuses from cells into the surrounding culture medium, where it is rapidly used by the NanoLuc Enzyme to produce a luminescent signal. The signal correlates with the number of viable cells, making the assay well suited for cytotoxicity studies.\nTox21 Assay Protocol Summary: The mixture of HepG2 cell suspension and reagents were dispensed at 600cells/6 ul/well in 1536-well tissue culture treated black solid bottom plates using a Multidrop dispenser. After the assay plates were incubated at a 37 C/5% CO2 incubator for 5 hours, 23 nL of compounds dissolved in DMSO, positive and negative controls was transferred to the assay plate by a pintool work station. The plates were incubated at 37 C for 40 hours. The luminescence intensity were measured at 0h, 8h, 16h, 24h, 32h and 40h time points using ViewLux plate reader during compound treatment.", "values": [
      {"smiles": "Cc1cc(Cl)ccc1O[C@H](C)C(=O)O", "activity change, negative = cytotoxicity": "-23.3% (inactive)"},
      {"smiles": "COCC(=O)N(c1c(C)cccc1C)[C@H](C)C(=O)OC", "activity change, negative = cytotoxicity": "5.41% (inactive)"},
      {"smiles": "CC1(C)C(/C=C(\\Cl)C(F)(F)F)C1C(=O)OC(C#N)c1cccc(Oc2ccccc2)c1", "note": "(stereo not given)", "activity change, negative = cytotoxicity": "3.08% (inactive)"},
      {"smiles": "N#CCCSCCC#N", "activity change, negative = cytotoxicity": "9.47% (inactive)"},
      {"smiles": "Clc1ccc(-c2ccc(Cl)c(Cl)c2Cl)c(Cl)c1Cl", "activity change, negative = cytotoxicity": "-6.65% (inactive)"},
      {"smiles": "Oc1cccc(-c2ccccc2)c1", "activity change, negative = cytotoxicity": "19.1% (inactive)"},
      {"smiles": "C=CCC1=C(C)C(OC(=O)C2C(C=C(C)C)C2(C)C)CC1=O", "note": "(stereo not given)", "activity change, negative = cytotoxicity": "2.3% (inactive)"},
      {"smiles": "CCSC(C)CC1CC(=O)C(/C(CC)=N/OC/C=C/Cl)=C(O)C1", "note": "(stereo not given)", "activity change, negative = cytotoxicity": "-9.67% [at 35.3 µM] (inactive)"},
      {"smiles": "COP(=O)(CCC(=O)NCO)OC", "activity change, negative = cytotoxicity": "1.04% (inactive)"},
      {"smiles": "CCOc1cc(C(C)(C)C)ccc1C1COC(c2c(F)cccc2F)=N1", "note": "(stereo not given)", "activity change, negative = cytotoxicity": "7% [at 35.3 µM] (inactive)"},
      {"smiles": "CCCCCCCCCCCCBr", "activity change, negative = cytotoxicity": "8.49% (inactive)"},
      {"smiles": "C[CH2][Hg][N]1C(=O)C2C(C1=O)C1(Cl)C(Cl)=C(Cl)C2(Cl)C1(Cl)Cl", "note": "(stereo not given)", "activity change, negative = cytotoxicity": "-6.6% [at 15.8 µM] (inactive)"},
      {"smiles": "C[C@@H](Oc1ccc(Cl)cc1Cl)C(=O)O", "activity change, negative = cytotoxicity": "-8.65% (inactive)"},
      {"smiles": "CC(=O)[O-].[Tl+]", "activity change, negative = cytotoxicity": "-0.513% (inactive)"},
      {"smiles": "Fc1cccc(Cl)c1CCl", "activity change, negative = cytotoxicity": "6.89% (inactive)"},
      {"smiles": "CCOP(=S)(OCC)SCS(=O)(=O)CC", "activity change, negative = cytotoxicity": "1.52% (inactive)"},
      {"smiles": "CC(=O)c1cc(C(C)(C)C)cc2c1CCC2(C)C", "activity change, negative = cytotoxicity": "0.552% (inactive)"},
      {"smiles": "c1ccc(OCC2CO2)cc1", "note": "(stereo not given)", "activity change, negative = cytotoxicity": "-1.18% (inactive)"},
      {"smiles": "CCCCCCCCCCCCCC[P+](CCCCCC)(CCCCCC)CCCCCC", "note": "(tested in a mixture with another compound)", "activity change, negative = cytotoxicity": "-27.7% (inactive)"},
      {"smiles": "S=C=Nc1cccc2ccccc12", "activity change, negative = cytotoxicity": "-14.2% (inactive)"},
      {"smiles": "NNC(=O)c1ccccc1", "activity change, negative = cytotoxicity": "1.11% (inactive)"},
      {"smiles": "CN(C)CCc1c[nH]c2ccc(O)cc12", "activity change, negative = cytotoxicity": "13.6% (inactive)"},
      {"smiles": "CC1(C)[C@H](C(=O)O[C@H](C#N)c2cccc(Oc3ccccc3)c2)[C@@H]1/C=C(\\Cl)C(F)(F)F", "Potency": "inactive"},
      {"smiles": "Clc1ccc(C(c2ccccc2Cl)C(Cl)(Cl)Cl)cc1", "note": "(stereo not given)", "Potency": "inactive"},
      {"smiles": "Cc1c(Cl)c(=O)oc2cc(OP(=O)(OCCCl)OCCCl)ccc12", "activity change, negative = cytotoxicity": "-26.8% [at 35.3 µM] (inactive)"},
      {"smiles": "CN(C)C(=S)S", "Potency": "inactive"},
      {"smiles": "BrC(Br)Br", "activity change, negative = cytotoxicity": "4.01% (inactive)"},
      {"smiles": "c1ccc2c(c1)OCC(C1=NCCN1)O2", "note": "(stereo not given)", "activity change, negative = cytotoxicity": "0.812% [at 35.3 µM] (inactive)"},
      {"smiles": "NC(=O)CCl", "activity change, negative = cytotoxicity": "-2.92% (inactive)"},
      {"smiles": "FC(F)(F)c1cccc(C2=CCN(CCc3ccc4ccccc4c3)CC2)c1", "activity change, negative = cytotoxicity": "0.396% [at 35.3 µM] (inactive)"},
      {"smiles": "CN(C)C(=S)[S-].CN(C)C(=S)[S-].[Cu+2]", "activity change, negative = cytotoxicity": "-22.4% [at 15.8 µM] (inactive)"},
      {"smiles": "Oc1ccc(C2(c3ccc(O)cc3)c3ccccc3-c3ccccc32)cc1", "activity change, negative = cytotoxicity": "-20.1% (inactive)"},
      {"smiles": "CC1(C)CN=C(NN=C(/C=C/c2ccc(C(F)(F)F)cc2)/C=C/c2ccc(C(F)(F)F)cc2)NC1", "activity change, negative = cytotoxicity": "12% (inactive)"},
      {"smiles": "CCc1cc(C)cc(CC)c1-c1c(OC(=O)C(C)(C)C)n2n(c1=O)CCOCC2", "activity change, negative = cytotoxicity": "-14.3% (inactive)"},
      {"smiles": "N#CCc1ccc(Cl)cc1", "activity change, negative = cytotoxicity": "0.0679% (inactive)"},
      {"smiles": "CC(C)OS(C)(=O)=O", "activity change, negative = cytotoxicity": "0.592% (inactive)"},
      {"smiles": "CC(C)Oc1cccc(NC(=O)c2ccccc2C(F)(F)F)c1", "activity change, negative = cytotoxicity": "-21% (inactive)"},
      {"smiles": "ClC1=C(Cl)[C@]2(Cl)[C@@H]3[C@@H](Cl)[C@H](Cl)C[C@@H]3[C@@]1(Cl)C2(Cl)Cl", "activity change, negative = cytotoxicity": "1.86% (inactive)"},
      {"smiles": "Clc1ccc(Oc2ccccc2)cc1", "activity change, negative = cytotoxicity": "-7.74% (inactive)"},
      {"smiles": "COc1cc(C=O)cc2c1[C@H](COC(N)=O)[C@]1(OC(C)=O)ON2C[C@H]2[C@@H]1N2C(C)=O", "activity change, negative = cytotoxicity": "-5.24% (inactive)"}
    ]}
  ]
}
